In PubChem BioAssay (NCATS) one finds Potency data, which are given here for 15 compounds.

Results filed as inconclusive are left out. A call without a number means that no potency is given here. The source made the active and inactive calls. Calls follow the shape of the full dose curve.

The nature of the assay: Cytotoxicity counterscreen for inhibitors of SARS-CoV-2 cell entry (AID 1645845). Also: nearly all actives have a fitted effect of over 50% in size. To be noted: cell viability (SARS-CoV-2 entry assay cells); series mostly up to 57.1 µM. In short, it runs like this:
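Counterscreen run in the same HEK293-ACE2 line as the pseudotyped-particle entry assay, without particles. Viability after 48 h at 37 C was read as ATP luminescence, scaled between cell-containing and cell-free wells.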
(In general: A counterscreen serves to expose hits that act by an unwanted route or on another target.)
Take `COc1ccccc1N1CCN(CC(O)COc2cccc3ccccc23)CC1` (stereo not given): the Potency result was “inactive”.

Consider `C/C=C/C(=O)N(CC)c1ccccc1C`, for which the Potency result was “inactive”.

In the case of `CC(Oc1c(Cl)cccc1Cl)C1=NCCN1` (stereo not given), the Potency result is “inactive”.

Regarding `OC(CCN1CCCCC1)(c1ccccc1)C1CC2C=CC1C2` (stereo not given), the Potency entry is “inactive”.

Consider `CC(=O)OC[C@H]1O[C@@](COC(C)=O)(O[C@H]2O[C@H](COC(C)=O)[C@@H](OC(C)=O)[C@H](OC(C)=O)[C@H]2OC(C)=O)[C@@H](OC(C)=O)[C@@H]1OC(C)=O`, for which the Potency entry is “inactive”.

On to `CCCCC1(COC(=O)CCC(=O)O)C(=O)N(c2ccccc2)N(c2ccccc2)C1=O`, for which the Potency entry was “inactive”.

As to `CCCCOc1ccc(C(=O)CCN2CCCCC2)cc1`, the Potency entry is “inactive”.

Consider `CC(=O)Oc1ccc(C(=C2CCCCC2)c2ccc(OC(C)=O)cc2)cc1`, for which the Potency entry is “inactive”.

Consider `CC[C@H](c1ccc(O)cc1)[C@@H](CC)c1ccc(O)cc1`, for which the Potency entry was “inactive”.

As to `CCOC(=O)Cn1cccc1-c1nc(-c2ccc(OC)cc2)c(-c2ccc(OC)cc2)s1`, the Potency entry is “inactive”.

Consider `O=C(CCCCC(=O)Nc1c(I)cc(I)c(C(=O)O)c1I)Nc1c(I)cc(I)c(C(=O)O)c1I`, for which the Potency entry was “inactive”.

Take `O=C1C(CCS(=O)c2ccccc2)C(=O)N(c2ccccc2)N1c1ccccc1` (stereo not given): the Potency entry is “inactive”.

Take `CC(=O)OCC1=C(C(=O)O)N2C(=O)[C@@H](NC(=O)CSc3ccncc3)[C@H]2SC1`: the Potency result is “inactive”.

As for `C=C1c2cccc(O)c2C(O)=C2C(=O)[C@]3(O)C(O)=C(C(N)=O)C(=O)[C@@H](N(C)C)[C@@H]3[C@@H](O)[C@H]12`, the Potency result was “inactive”.

Regarding `CCO[C@@H]1O[C@H](C(COCc2ccccc2)OCc2ccccc2)[C@H](OCc2ccccc2)[C@H]1O` (stereo not given in full), the Potency result was “inactive”.
